# Reference: PubChem BioAssay AID624481 (The Scripps Research Institute Molecular Screening Center, 2012)
# Activity calls are given as the source filed them. Cut-off read from the data, not from the text of the source: active = inhibition above about 50%; inactive = the rest.
# Target: Prolyl endopeptidase-like (Mus musculus) (UniProt Q8C167)
# Experiment: mouse PREPL enzyme inhibition by screening hits – biochemical, gel-based competitive ABPP, fluorescence, HTS hits, PREPL inhibitor project (AID 624481)
# Settings: purified mouse PREPL, at 20 µM, hits give high values
# Chain of Prolyl endopeptidase-like (Mus musculus) (Q8C167 whole entry, looked up): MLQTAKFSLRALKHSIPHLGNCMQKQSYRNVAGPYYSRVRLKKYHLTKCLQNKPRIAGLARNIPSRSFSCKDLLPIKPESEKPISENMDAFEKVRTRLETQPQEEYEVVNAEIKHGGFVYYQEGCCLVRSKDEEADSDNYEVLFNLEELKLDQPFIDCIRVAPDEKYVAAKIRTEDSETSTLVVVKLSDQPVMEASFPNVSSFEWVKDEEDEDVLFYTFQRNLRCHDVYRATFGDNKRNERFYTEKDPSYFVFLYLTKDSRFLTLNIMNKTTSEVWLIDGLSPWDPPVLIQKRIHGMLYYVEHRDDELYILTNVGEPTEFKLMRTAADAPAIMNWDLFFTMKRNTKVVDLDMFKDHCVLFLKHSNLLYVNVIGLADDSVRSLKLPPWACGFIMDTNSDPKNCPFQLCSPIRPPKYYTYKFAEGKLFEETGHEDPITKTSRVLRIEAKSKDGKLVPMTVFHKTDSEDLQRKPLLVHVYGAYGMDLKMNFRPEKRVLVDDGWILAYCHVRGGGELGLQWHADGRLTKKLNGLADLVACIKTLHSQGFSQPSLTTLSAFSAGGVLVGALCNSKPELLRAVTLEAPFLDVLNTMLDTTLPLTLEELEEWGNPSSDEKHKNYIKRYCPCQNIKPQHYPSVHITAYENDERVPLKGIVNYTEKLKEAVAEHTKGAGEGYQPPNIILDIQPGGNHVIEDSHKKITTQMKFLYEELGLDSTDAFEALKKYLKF
row,SMILES,inhibition
1,Oc1ccccc1-[n+]1c(-c2ccccc2)cc(-c2ccccc2)cc1-c1ccccc1,-30% (inactive)
2,CC(C)c1ccc(CNc2ccc(N3CCOCC3)cc2)cc1,-12% (inactive)
3,CCn1c2ccccc2c2cc(CNCc3ccc(OC)cc3OC)ccc21,-93% (inactive)
4,CN(C)c1ccc(N=C/C=C2\N(C)c3ccccc3C2(C)C)cc1,-78% (inactive)
5,Cc1c(CN(C)C)c2c(n1Cc1ccccc1)C(=O)c1ccc(Br)cc1-2,-33% (inactive)
6,O=C(C1=C[C@@H](c2ccc(C(F)(F)F)cc2)C[C@@H](OCc2ccc(CO)cc2)O1)N1CCN(Cc2ccc3c(c2)OCO3)CC1,-49% (inactive)
7,COc1cc2nc(Nc3ccc(C)c(C)c3)nc(N)c2cc1OC,0% (inactive)
8,CCN1/C(=C/c2ccc3ccc(C)cc3[n+]2CC)Sc2ccccc21,-19% (inactive)
9,COc1ccc(NC(=O)N2CCN(c3ccc([N+](=O)[O-])cc3)CC2)cc1OC,-40% (inactive)
10,CCN1/C(=C/c2ccc3cc(C)ccc3[n+]2CC)Sc2ccccc21,98% (active)
11,C#CCOCCOCCOCCNc1nc(N2CCN(C(=O)[C@H](CCCCN)n3cc([C@@H](N)C(C)CC)nn3)CC2)nc(N2CCN(C(=O)[C@H](Cc3cc4ccccc4[nH]3)n3cc([C@@H](N)C(C)CC)nn3)CC2)n1 (some centres not stated),-33% (inactive)
12,C#CCOCCOCCOCCNc1nc(N2CCN(C(=O)CCCCCCCCCCNC(=O)Cn3cc(CCCCCN)nn3)CC2)nc(N2CCN(C(=O)CCCCCCCCCCNC(=O)[C@H](CO)n3cc(CCCSC)nn3)CC2)n1,31% (inactive)
13,CCCOc1ccccc1-n1sc2c(c1=S)-c1cc(OC)cc3c1N(C(=O)C3=O)C2(C)C,-26% (inactive)
14,CC(C)NCC(O)Cn1c2c(c3ccccc31)CCc1c-2cnn1-c1ccccc1 (configuration not stated),-123% (inactive)
15,Cc1ccc(OCC(=O)Nc2ccc(N3CCN(C(=O)c4ccco4)CC3)cc2)cc1C,44% (inactive)
16,CCOc1ccc2[nH]c3c(N4CCc5ccccc5C4)ncnc3c2c1,1% (inactive)
17,Oc1cc(Nc2ccncc2)cc2cccnc12,-59% (inactive)
18,CN1CCN(C(=O)C2=C[C@@H](c3ccc(C(F)(F)F)cc3)C[C@@H](OCc3ccc(CO)cc3)O2)CC1,-83% (inactive)
19,O=C(C1=C[C@@H](c2ccccc2)C[C@@H](OCc2ccc(CO)cc2)O1)N1CCN(Cc2ccc3c(c2)OCO3)CC1,-73% (inactive)

row,SMILES,inhibition
1,CCN1CCN(c2ccc(NC(=O)COc3ccc(Cl)cc3C)cc2)CC1,-7% (inactive)
2,c1cncc(N=c2scc(-c3cccc4ccccc34)n2CCCn2ccnc2)c1,-95% (inactive)
3,Cc1ccc(C)c(-c2nn(-c3cc(N4CCN(CCO)CC4)ccc3[N+](=O)[O-])c(=O)c3ccccc23)c1,7% (inactive)
4,Clc1ccc2nc(-c3ccccn3)c(Nc3ccc4c(c3)OCO4)n2c1,-49% (inactive)
5,Nc1nn(-c2ccccc2)c(N)c1N=Nc1cccc(F)c1,0% (inactive)
6,CNC(=S)N1N=C(c2ccc(C)cc2)CC1c1ccc(N(C)C)cc1 (configuration not stated),-85% (inactive)
7,Cc1ccn2c(Nc3ccc4c(c3)OCO4)c(-c3ccccn3)nc2c1,-41% (inactive)
8,COc1cccc(N=Nc2c(N)[nH]n3c(=O)c4c(nc23)CCCC4)c1,93% (active)
9,CCCCC(CC)C(=O)Nc1cc(C(=O)NCCC)ccc1N1CCC2(CC1)CC(c1ccccc1)=NO2 (configuration not stated),-141% (inactive)
10,Nc1nc(-c2ccccc2)c(N=Nc2ccccc2Cl)s1,-9% (inactive)
11,CCC(CN(C)C)Oc1cc(NCc2ccccc2)c2ncn(C(C)C)c2c1 (configuration not stated),-65% (inactive)
12,COc1ccc(N2CCN(C(=O)CN3C(=O)NC(C)(c4ccc5ccccc5c4)C3=O)CC2)cc1 (configuration not stated),-26% (inactive)
13,CCN(C(=O)CN1CCN(S(=O)(=O)c2cc(Cl)ccc2Cl)CC1)c1c(N)n(Cc2ccccc2)c(=O)[nH]c1=O,99% (active)
14,COc1cccc2cc(C(=O)C3=C(O)C(=O)N(CCN4CCOCC4)C3c3ccc(C(C)(C)C)cc3)oc12 (configuration not stated),-36% (inactive)
15,CCCCCN=C(N)NN=Cc1c[nH]c2ccc(OC)cc12,-11% (inactive)
16,C#CCOCCOCCOCCNc1nc(N2CCN(C(=O)CCCCCCCCCCNC(=O)[C@H]([C@@H](C)CC)n3cc(CCCCCN)nn3)CC2)nc(N2CCN(C(=O)CCCCCCCCCCNC(=O)[C@H](CO)n3cc(CCCCCN)nn3)CC2)n1,-61% (inactive)
17,CN(C)c1ccc(C(O)P(=O)(OCc2ccccc2)c2ccc(N(C)C)cc2)cc1 (configuration not stated),-57% (inactive)
18,CC(C)(C)Nc1nc(-c2ccccn2)nc2ccccc12,-31% (inactive)
